IMPase inh – membrane-permeable compound that blocks inositol monophosphatase; P97697; CHO-M1 cells, IP1 accumulation, HTRF TR-FRET ratio; inhibition (IP1 accumulation), % at 46.1 µM; 120,000 tested, under 10 active; active = well fitted curve in the direction sought with a large enough effect in the signal ratio, not every such curve was filed as active; inconclusive = small, poorly fitted or top-dose-only effect, or a change in a side signal; inactive = no such curve, though single readings can be large or run the other way; the % refers to the signal ratio;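 note: cells stimulated with carbachol in lithium chloride buffer; plate controls were DMSO basal wells for no effect and reference inhibitor wells for full effect; higher means more IMPase inhibition seen as more IP1 and lower FRET ratio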
Target sequence (P97697 whole entry, looked up): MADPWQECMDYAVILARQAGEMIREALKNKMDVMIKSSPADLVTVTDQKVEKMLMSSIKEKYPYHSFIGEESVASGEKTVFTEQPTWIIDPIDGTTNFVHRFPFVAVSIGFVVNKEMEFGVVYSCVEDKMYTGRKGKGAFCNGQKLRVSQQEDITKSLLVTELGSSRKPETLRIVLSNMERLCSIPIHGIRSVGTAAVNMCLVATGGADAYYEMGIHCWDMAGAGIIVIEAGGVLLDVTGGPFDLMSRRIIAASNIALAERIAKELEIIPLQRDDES
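In this qHTS, compounds (final up to 46 uM) act on CHO-M1 cells that are then activated through the M1 receptor with carbachol, in pH 7.4 buffer containing 50 mM LiCl, for 30 min. IP1 accumulation is quantified by the IP-One immunoassay.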
IMPase Li inh – membrane-permeable IMPase blocker, potentiated with lithium; 0.35% of 210,000 active; Potency, µM (series often up to 59.4 µM), for inactives: at the highest dose activity, negative = IMPase inhibition, most hits filed as inhibitors; CHO-M1 cells, IP1 TR-FRET (IP-One), carbachol + lithium; active = well fitted curve in the direction sought with a large enough effect; inconclusive = small, poorly fitted or top-dose-only effect, or another doubt; inactive = no such curve, though single readings can be large; an effect the other way counts as inactive or inconclusive;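 note: IP1 builds up when IMPase is blocked and the TR-FRET signal falls; potency is the fitted concentration of half-maximal effect; plate controls were basal vehicle for no effect and high inhibitor control for full effect; nearly all actives have a fitted effect of over 50% in size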
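CHO-M1, 2000 cells/well, 16–30 h culture; cpd + low Li+, 30 min 37C; lysis with d2-IP1/Eu-anti-IP1 Ab, 10 min RT; TR-FRET 665/620 ratio and 620 channel; AC50 via Hill.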
HPGD block – blocks human HPGD enzyme activity; 4.3% of 150,000 active; Potency, µM, for inactives: at the highest dose activity change, negative = inhibition, usual class: inhibitors; P15428; purified HPGD, NADH fluorescence kinetic, PGE2 substrate; note: potency is the fitted concentration of half-maximal effect
Target sequence (P15428 whole entry, looked up): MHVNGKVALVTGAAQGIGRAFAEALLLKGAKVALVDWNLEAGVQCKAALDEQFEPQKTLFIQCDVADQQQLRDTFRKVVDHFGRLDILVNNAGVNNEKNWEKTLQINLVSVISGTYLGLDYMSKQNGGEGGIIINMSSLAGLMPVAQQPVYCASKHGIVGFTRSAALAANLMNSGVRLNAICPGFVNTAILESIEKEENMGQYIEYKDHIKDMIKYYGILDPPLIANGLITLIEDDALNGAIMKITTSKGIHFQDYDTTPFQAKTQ
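20 nM HPGD preincubated 15 min at room temperature with compound in 50 mM Tris-HCl pH 8, 0.01% Tween 20. Started with 1 mM NAD+ and 30 uM prostaglandin E2; NADH fluorescence (360/450 nm) read 5 times over 30-s intervals, last minus first.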
12-hLO inh – inhibitors of human 12-lipoxygenase (ALOX12). P18054. purified 12-hLO, xylenol orange hydroperoxide absorbance. Potency, µM (top dose mostly 57.1 µM), for the others: at the highest dose activity change, negative = inhibition, actives largely listed as inhibitors. 0.12% of 150,000 active. AID 1452; active = well fitted curve in the direction sought with a large enough effect; inconclusive = small, poorly fitted or top-dose-only effect, or another doubt; inactive = no such curve, though single readings can be large; an effect the other way counts as inactive or inconclusive; note: potency is the fitted concentration of half-maximal effect; nearly all actives have a fitted effect of over 55% in size
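Purified human 12hLO (150 nM), preincubated 15 min with compound, then 40 uM arachidonic acid for 30 min, room temperature, Hepes pH 7.0 with 0.01% Triton X-100. Hydroperoxide detected by ferrous iron/xylenol orange; 573/405 nm absorbance ratio gives reaction progress.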
PNC inhibitor – perinucleolar compartment assembly inhibition; PC3M PTB-GFP, PNC prevalence imaging, 16 h; stronger effect = lower value; activity change (PNC), negative = inhibition, % at 10 µM; 3.1% of 140,000 active; AID 2417;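 active = readout at or below -70, meaning at least 70% loss of cells showing the perinucleolar compartment, a nuclear body marking cancer cells; inconclusive = readout between -30 and a set limit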;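 note: plate controls were DMSO wells for no effect and camptothecin positive control wells for full effect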
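Read-out is percentage of cells bearing a perinucleolar compartment, from automated 20x imaging of fixed, Hoechst-stained PC3M PTB-GFP cells. Cells were seeded 4 h, then exposed 16 h to compound (23 nl of library stock) in duplicate plates.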
ALDH1A1 inh – ALDH1A1 (human) enzyme inhibition; P00352; Purified ALDH1A1, NADH fluorescence, propionaldehyde substrate; Potency, µM (highest dose often 75.3 µM), without a hit: at the top dose activity, negative = inhibition, hits mostly inhibitors; 7.3% of 220,000 active; AID 1030;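 note: potency is the fitted concentration of half-maximal effect; plate controls were no enzyme wells and a reference inhibitor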
An asterisk follows results filed as active; ? = inconclusive; / = no result given; ! = not confirmed by another sample; [ ] = another dose, or the depositor's remark. Shown are actives, neighbours in structure and some others; about 11% of the full set was active somewhere. Unless noted, calls come from the whole dose curve; as a rule, active = well fitted inhibition curve with a large enough effect (not every such curve was filed as active); inconclusive = small, poorly fitted or top-dose-only effect, or another doubt; inactive = no such curve, though single readings can be large or run the other way. Unless noted, % is set by controls: 0 for no effect and ±100 for the full control effect.

SMILES	IMPase inh	IMPase Li inh	HPGD block	12-hLO inh	PNC inhibitor	ALDH1A1 inh
COc1c2c(nc3occc13)C(CC=C(C)C)(OC)C(O)CC2 (stereo not drawn)	-7	-6%	7%	4%	-100*	1%
CCN(CC)c1ccc(/C=C/C(=O)C2C(=O)C=C(C)OC2=O)cc1 (stereo not drawn)	/	-16%	/	/	/	18µM*
O=C(N/N=C/C=C/c1ccc([N+](=O)[O-])cc1)c1cccs1	2	-25%[38.3 µM]	16µM*	-4%	61	-12%
N#C/C(=N\Nc1ccc(Cl)cc1)C(=O)c1ccccc1	8	45%[38.3 µM]	-24%	?	41	-4%
COc1cccc(C2CC(c3c(F)cccc3Cl)n3nc(N)nc3N2)c1 (stereo not drawn)	13	12%	-9%	2%	-110*	4%
CC(C)(Oc1ccc(Cl)cc1)C(=O)Nc1ccc(-c2nc3ncccc3o2)cc1	-3	/	/	/	/	/
Cc1ccc(NC(=O)c2cc(N3C(=O)C4CC=CCC4C3=O)ccc2N2CCOCC2)cc1Cl (stereo not drawn)	7	4%[38.3 µM]	-28%	-3%	?	28µM*
CS(=O)(=O)NCCSCc1ccco1	6	4%[38.3 µM]	2%	2%	-82*	?
Cn1cnnc1SCC(=O)N1N=C(c2ccc(Cl)cc2)CC1c1ccco1 (stereo not drawn)	/	-2%	/	/	/	3%
COc1ccc(-n2nc3cc(C)c(NC(=O)c4ccc(-c5ccc(Br)cc5)o4)cc3n2)cc1	-4	/	/	/	/	/
NC(N)=NS(=O)(=O)c1ccc(NC(=S)NC(=O)c2ccc(Br)cc2)cc1	/	-5%	/	/	/	10µM*
COc1ccc(-c2nnc(SCCC(=O)O)n2-c2ccccc2)cc1	11	24%[38.3 µM]	32µM*	-2%	-2	?
O=C(CSCc1ccco1)c1ccc(Cl)s1	14	-5%[38.3 µM]	20µM*	?	-8	?
O=C(N/N=C/c1ccc(Cl)cc1)C(=O)N1CCCCCC1	/	-4%	/	/	/	-1%
Cn1nnnc1SCC1=C(C(=O)O)N2C(=O)[C@@H](NC(=O)[C@H](O)c3ccccc3)[C@H]2SC1	/	-3%	-16%	3%	-19	?
CCCCCCC=O	/	10%	-3%	-1%	/	-9%
CCCCOc1ccc(-c2nn(-c3ccccc3)cc2C2NC(=O)NC(C)=C2C(=O)OCC)cc1 (stereo not drawn)	4	/	/	/	/	/
CCN(CC)S(=O)(=O)c1cccc(NC(=O)c2cc(-c3cccs3)nn2-c2ccccc2)c1	/	4%	-20%	0%	10	-7%
Cc1nc2ccccn2c1C(=O)NNS(=O)(=O)c1ccc(C(C)(C)C)cc1	/	11%	-1%	-2%	?	1.1µM*
Cc1c(-c2ccccc2)sc(Br)c1C(=O)N1CCOCC1	4	6%[38.3 µM]	1.6µM*	7%	1	13%
COc1ccc(NC(=O)CN2CCN(c3ccccc3Cl)CC2)cc1	2	6%	-5%	9%	-100*	?
CCCS(=O)(=O)c1c(S(=O)(=O)CCC)c2c3ccccc3ccn2c1C(=O)OC	6	16%	?	-3%	-105*	?
O=C(CSc1ccc([N+](=O)[O-])cc1)Nc1cccc(S(=O)(=O)Nc2ccccc2F)c1	/	24%	/	/	/	5µM*
Cc1ccc(OC(=O)c2sc(Cl)nc2C)cc1C	/	16%	-18%	1%	1	20µM*
CCOC(=O)CSC1=C(C#N)C(c2ccc(Cl)cc2)C(C(=O)OC)C(=O)N1 (stereo not drawn)	?	33%[38.3 µM]	-26%	-15%	?	25µM*
SMILES	IMPase inh	IMPase Li inh	HPGD block	12-hLO inh	PNC inhibitor	ALDH1A1 inh
CC(=O)c1cccc(N(CC(=O)N2CCCCC2)S(C)(=O)=O)c1	-4	-2%[38.3 µM]	-4%	4%	?	1%
COc1ccc2ccc3c(c2c1)N=CC1(O3)N(C)c2ccccc2C1(C)C (stereo not drawn)	8	34%	?	-19%	33	13µM*
N=C1C(c2nc3ccccc3s2)=C(O)CN1Cc1ccco1	10	16%[38.3 µM]	?	-12%	12	22µM*
COc1cc(OC)cc(C(=O)Nc2c(F)cccc2F)c1	3	10%	-9%	-5%	-119*	?
C(=N\n1cnnc1)/c1cccc2ccccc12	-3	2%[38.3 µM]	-26%	4%	40	-6%
Cn1c(CSc2nnc(SCc3ccccc3)s2)nc2ccccc21	-11	12%[38.3 µM]	-26%	-5%	27	25µM*
CCN1CCN(C(=S)NCC2CCCO2)CC1 (stereo not drawn)	/	0%	/	/	/	0.5µM*
O=C1CC[C@@H](CN(Cc2ccccn2)Cc2nc(Cc3cccc(C(F)(F)F)c3)no2)N1	/	9%	/	/	/	-2%
O=C(O)[C@@H](O)[C@@H](O)[C@@H](O[C@H]1O[C@@H](CO)[C@@H](O)[C@@H](O)[C@@H]1O)[C@@H](O)CO	3[20.6 µM]	-5%	-1%	-1%[25.6 µM]	/	10%[20.9 µM]
O=S(=O)(c1ccccc1)N1CCC2(CCCN(C(c3ccccc3)c3ccccc3)C2)CC1	/	13%	-3%	1%	/	12%
O=C1c2ccccc2NC(c2ccc(O)cc2)N1Cc1ccco1 (stereo not drawn)	-3	3%[38.3 µM]	?	-10%	-26	?
OB(O)c1cc2ccccc2o1	/	-5%	-12%	-3%	/	-12%
O=C(c1cc2ccccc2o1)N1CCCCCC1	6	25%	7.9µM*	12%	250	?
CCOC(=O)c1c(NC(=O)Cn2ccsc2=N)sc(C)c1C	/	2%	/	/	/	3%
C/C(CC(=O)NCc1ccco1)=N\NC(=O)Cc1cccc2ccccc12	-1	2%[38.3 µM]	-11%	-4%	15	13µM*
COc1cccc([C@@H]2Oc3ccc(Br)cc3C[C@H]2OC(=O)N[C@H]2CCCc3ccccc32)c1	/	23%	-8%	/	/	2%
COc1ccc2c(C)cc(SCC(=O)N3CCOCC3)nc2c1	8	3%[38.3 µM]	-22%	-1%	20	22µM*
N#CC1=C(N)SC(N)=C(C#N)C1c1ccoc1	?	?	28µM*	-27%	?	20µM*
COCCNC(=O)c1ccc(Cn2c(=S)[nH]c3cc4c(cc3c2=O)OCO4)cc1	1	-15%[38.3 µM]	13µM*	0%	?	-1%
O=C(CN1CCSC1=NCc1ccccc1)c1ccc(Cl)c(Cl)c1	12	15%	-14%	-5%	-17	13µM*
O=C(NC(=S)NCCN1CCOCC1)c1ccc(Cl)cc1Cl	-1	1%[38.3 µM]	-16%	4%	17	0%
